Article PMC4336329 (PLoS ONE, 2015)
The whole screen tested about 310,000 compounds, of which about 14,000 (4.5%) showed an effect of 50% or more. The effect is printed as a negative number. Shown is part of a subset that was picked to be rich in strong results.

What follows are compounds tested against human ether-à-go-go-related gene (hERG) potassium channel (human, UniProt Q12809) (assay: primary screen, population patch clamp on CHO cells stably expressing hERG; higher = less effect of the substance).
Sequence of human ether-à-go-go-related gene (hERG) potassium channel (Q12809 whole entry, looked up): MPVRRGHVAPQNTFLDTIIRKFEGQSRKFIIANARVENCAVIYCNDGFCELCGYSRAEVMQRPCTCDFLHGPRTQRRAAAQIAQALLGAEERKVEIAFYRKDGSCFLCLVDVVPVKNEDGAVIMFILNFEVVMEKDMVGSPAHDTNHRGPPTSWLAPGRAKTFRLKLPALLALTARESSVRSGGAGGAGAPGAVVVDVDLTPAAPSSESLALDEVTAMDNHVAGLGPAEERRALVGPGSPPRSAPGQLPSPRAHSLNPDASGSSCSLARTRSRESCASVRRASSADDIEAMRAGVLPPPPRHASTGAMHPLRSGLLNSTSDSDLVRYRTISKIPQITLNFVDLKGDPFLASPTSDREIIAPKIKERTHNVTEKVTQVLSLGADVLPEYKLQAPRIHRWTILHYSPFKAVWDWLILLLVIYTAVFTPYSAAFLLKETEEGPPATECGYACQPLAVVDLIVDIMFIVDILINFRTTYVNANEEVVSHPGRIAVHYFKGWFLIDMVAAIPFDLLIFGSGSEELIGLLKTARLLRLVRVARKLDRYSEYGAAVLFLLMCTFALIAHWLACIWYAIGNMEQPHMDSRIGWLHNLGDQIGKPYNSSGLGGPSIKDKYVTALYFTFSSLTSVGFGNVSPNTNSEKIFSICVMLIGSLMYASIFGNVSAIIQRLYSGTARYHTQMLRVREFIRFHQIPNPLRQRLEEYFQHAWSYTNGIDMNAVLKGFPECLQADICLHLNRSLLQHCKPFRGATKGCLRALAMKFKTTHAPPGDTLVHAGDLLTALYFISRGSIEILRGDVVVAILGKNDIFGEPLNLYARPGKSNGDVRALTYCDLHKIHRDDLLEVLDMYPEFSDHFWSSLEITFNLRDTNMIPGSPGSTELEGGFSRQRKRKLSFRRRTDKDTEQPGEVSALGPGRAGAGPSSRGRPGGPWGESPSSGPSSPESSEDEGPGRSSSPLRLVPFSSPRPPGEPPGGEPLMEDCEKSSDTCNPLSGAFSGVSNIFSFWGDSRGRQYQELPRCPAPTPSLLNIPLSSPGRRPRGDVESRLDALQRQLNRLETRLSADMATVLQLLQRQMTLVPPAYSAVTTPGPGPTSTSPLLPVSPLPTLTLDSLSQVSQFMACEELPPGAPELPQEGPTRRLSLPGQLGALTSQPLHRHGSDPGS
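Also: peak tail current of the secondary pulse compared with the same well before compound.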

Row | Compound | hERG current change (%, negative = inhibition) at 10uM [%]
1 | Cc1cccc(-n2c(N)c(C(=O)NCCN3CCOCC3)c3nc4ccccc4nc32)c1 | -57.1
2 | CN(C)S(=O)(=O)NCC1CCCN(Cc2ccc(-c3ccccc3)cc2)C1 (stereo not shown) | -50.8
3 | Clc1ccc(C(c2nnnn2C2CCCC2)N2CCSCC2)cc1 (stereo not shown) | -24.4
4 | CCc1ccc(NC(=O)CN2CCCN(S(=O)(=O)c3ccc(F)cc3)CC2)cc1 | -63.9
5 | Cc1ccc(C)c(N2CCN(C(=O)C3CCCN(c4ncnc5c4nc4n5CCCCC4)C3)CC2)c1 (stereo not shown) | -33.6
6 | CCOC(=O)c1c(C)n(C)c2cc(Br)c(C)cc12 | 23.3
7 | CC(Nc1nc(-c2ccccc2F)nc2ccccc12)c1ccccc1 (stereo not shown) | -3.87
8 | CC1c2cccn2CCN1S(=O)(=O)c1ccccc1 (stereo not shown) | 5.9
9 | COc1ccccc1-c1nc2n(n1)C(c1cccs1)C(C(=O)Nc1cccnc1)=C(C)N2 (stereo not shown) | -31.7
10 | O=C(NCc1cccnc1)c1ccc(COc2ccc(Cl)cc2)cc1 | -58.6
11 | COc1ccc(-c2[nH]ncc2CNC(C)CCn2cccn2)cc1F (stereo not shown) | -2.23
12 | CC(C)(C)NC(=O)C(c1cccs1)N(Cc1ccco1)C(=O)c1csnn1 (stereo not shown) | -1.46
13 | Cn1c(N2CCNCC2)nc2ccccc21 | -15.7
14 | O=C(CN1CCN(Cc2ccccc2)CC1)N1CCCc2c1c(=O)oc1ccc(O)cc21 | -14
15 | COCCN(C(=O)COC(=O)c1ccccc1Nc1ccccc1)c1c(N)n(Cc2ccccc2)c(=O)[nH]c1=O | -44.9
16 | O=C(O)C(=O)O.c1ccc2c(OCCCN3CCCCCC3)cccc2c1 | -65.8
17 | CCOC(=O)N1CCN(C(=O)CN(C2CCCCC2)S(=O)(=O)c2ccc(Cl)cc2)CC1 | -47.8
18 | COc1cc(/C=C(\C#N)c2nn(CCO)c(N)c2C#N)cc(OC)c1OC | 12.5
19 | CCCCN(C(=O)NC(=O)Nc1ccccc1OC)S(C)(=O)=O | -2.42
20 | Cl.OC(COCCC12CC3CC(CC(C3)C1)C2)CN1CCCCC1 (stereo not shown) | -40.1

Row | Compound | hERG current change (%, negative = inhibition) at 10uM [%]
21 | COc1ccc(C(CNC(=O)c2cc3ccccc3o2)N2CCCCC2)cc1 (stereo not shown) | -51.6
22 | Cc1c(-c2ccccc2)[n+](=O)c(-c2ccco2)c(C)n1[O-] | 7.02
23 | O=C(NCCCn1ccnc1)/C(=C/c1ccc(F)cc1)NC(=O)c1ccccc1 | -75.6
24 | COc1ccccc1C(=O)N1CCN(c2cccc(Cl)c2)CC1 | 0.406
25 | COc1ccc(CN(C)C(C)C(=O)Nc2cccc3ccccc23)cc1 (stereo not shown) | -14.1
26 | O=C(CCn1cccn1)Nc1ccc(-c2ccno2)cc1 | 14.4
27 | Cc1cccc(C(=O)N/C(=C\c2ccco2)C(=O)N2CCCC2)c1 | -18.6
28 | CCOC(=O)CC(=O)CSc1ccc2nnc(-c3ccccc3)n2n1 | -71.7
29 | C=CCn1c(SCC(=O)O)nc2sc(CC)cc2c1=O | 13.8
30 | Cc1nc2cc(C(F)(F)F)ccc2n1C1CCN(CC(=O)N2CCCC2)CC1 | -13.1
31 | CCOc1cc(/C=C2/NC(=O)N(CC(=O)OC)C2=O)ccc1O | 3.71
32 | Cc1ccc(NS(=O)(=O)c2ccc(C(=O)N3CC(C)CC(C)C3)cc2)cc1 (stereo not shown) | -58.7
33 | Cn1c(OCc2cccnc2)nc2c1c(=O)n(Cc1ccc(Br)cc1)c(=O)n2C | -57.3
34 | CCCN1CCN(C(=O)c2nn(-c3ccc(OC)cc3)c(=O)c3c2c2ccccc2n3C)CC1 | -3.71
35 | Cc1ccc(SCC(=O)NCc2ccco2)cc1 | 3.39
36 | COc1cc2[nH]c3c(N4CCN(c5ccccn5)CC4)ncnc3c2cc1OC | 13.1
37 | O=C(Cn1cccc1C(=O)c1ccccc1)NCCN1CCOCC1 | -2.26
38 | CCOC(=O)c1cnc2ccc(C(=O)OC)cc2c1NCCN1CCOCC1 | -30.2
39 | O=C1c2ccccc2C(=O)N1CCSc1nc2ccccc2c(=O)n1CCCN1CCOCC1 | -15.1
40 | O=C(C1COc2ccccc2O1)N1CCN(c2ccc(F)cc2)CC1 (stereo not shown) | -40.7

Row | Compound | hERG current change (%, negative = inhibition) at 10uM [%]
41 | Nc1c(Cl)cc(C(=O)c2c3ccc([N+](=O)[O-])cc3[n+]([O-])n2CCC[NH3+])cc1Cl.O=C([O-])C(F)(F)F | -43.5
42 | O=C(CN1C(=O)COc2ccccc21)c1cccc(Cl)c1 | -14.4
43 | CC(=O)c1cccc(NC(=S)N2CCCC2)c1 | 9.57
44 | CSc1nc(N(C)NC(=O)c2ccc(Cl)cc2)c2ccccc2n1 | 2.16
45 | CCOC(=O)C1(CCc2ccccc2)CCN(Cc2cccc3cnccc23)CC1 | -69.6
46 | CCOC(=O)c1c(C)[nH]c(C)c1S(=O)(=O)NCc1cc(C)ccc1C | -6.49
47 | CCC/C(=N\NC(=O)C1CC1)c1ccccc1 | -2.21
48 | O=C(N1CCN(c2ccc(F)cc2)CC1)C1(c2cccs2)CCOCC1 | -33
49 | c1ccc(C(c2ccccc2)c2noc(CN3CCN(CC4CC4)CC3)n2)cc1 | -61.6
50 | O=C(Nc1nc2ccccc2[nH]1)C1CCN(S(=O)(=O)c2cccs2)CC1 | -0.923
51 | CC(C)C(=O)NS(=O)(=O)c1ccc(N)cc1 | 8.54
52 | C[n+]1c(-c2ccccc2)sc2ccccc21.[O-][Cl+3]([O-])([O-])[O-] | 23.1
53 | O=C(O)c1ccc(Nc2cccc(F)c2)c([N+](=O)[O-])c1 | 17.7
54 | Nc1nc(-c2ccc(Cl)cc2)nn1C(=O)c1ccco1 | 23.3
55 | CCOC(=O)c1sc(NC(=O)CSc2nnnn2-c2ccccc2)c(C(=O)OCC)c1C | 4.34
56 | Cc1cc(C)n(CCCNC(=O)C2CCC(=O)N(CCc3ccc(Cl)cc3)C2)n1 (stereo not shown) | -54.7
57 | COc1ccc(/C=C(\NC(=O)c2ccc(C)cc2)C(=O)NCCCn2ccnc2)cc1OC | 8.48
58 | O=C(CN1CCN(Cc2ccccc2)CC1)c1c[nH]c2ccccc12 | -56.5
